# According to PubChem BioAssay (Tox21):
# Unmarked numbers belong to inactive results. Results filed as inconclusive are left out. Entries that show only a call come without a potency. Activity calls are given as the source filed them. Unless noted, calls follow the shape of the dose curve; as a rule, active = well fitted curve in the direction sought with a large enough effect in the repeat runs; inconclusive = weak or mixed curves; inactive = no such curve, though single readings can be large; an effect the other way counts as inactive or inconclusive.
# How the values were obtained:
# [1] = qHTS assay to identify small molecule agonists of the estrogen receptor alpha (ER-alpha) signaling pathway in the presence of an antagonist - cell viability counter screen (AID 1259386);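 also: series mostly up to about 92 µM; cells exposed to compounds for 22 h at 37 °C before the viability read; nearly all actives have a fitted effect of over 30% in size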
# In short: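 VM7Luc4E2 cells (endogenous full-length ER-alpha, 4×ERE-luciferase) were held 5 days in phenol red-free medium with 10% charcoal-stripped FBS, plated, then given 10.0nM ICI-182,780 and compounds at 15 concentrations for 22hr at 37C; viability read by CellTiter-Fluor fluorescence.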
# [2] = qHTS assay to identify small molecule agonists of the progesterone receptor (PR) signaling pathway - cell viability counter screen (AID 1346799; calls by dose curve; also: nearly all actives have a fitted effect of over 45% in size; also: potency is read from the fitted curve at half-maximal effect)
# In short: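 Using the same plates as the PR reporter screen, HEK293T PR-UAS-bla cells received compounds for 16 hr at 37C and were then lysed with CellTiter-Glo; luminescence was read 30 min later at room temperature.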
# [3] = target: Thyrotropin-releasing hormone receptor (Homo sapiens) (UniProt P34981); experiment: qHTS assay to identify small molecule antagonists of the thyrotropin-releasing hormone receptor (TRHR) signaling pathway (AID 1346877; active = well fitted inhibition curve with a large enough effect in the repeat runs, not every such curve was filed as active; also: potency is read from the fitted curve at half-maximal effect; as to activity, negative = inhibition: series mostly up to about 51 µM)
# In short: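 TRHR-expressing HEK293 cells were seeded, cultured 18 h at 37 °C, then loaded with calcium dye for 2 h. Compounds were pre-incubated 5 min at room temperature before 1 nM TRH (final) was added, and kinetic fluorescence was recorded for 3 min.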
# [4] = target: Thyrotropin-releasing hormone receptor (Homo sapiens) (UniProt P34981); experiment: qHTS assay to identify small molecule agonists of the thyrotropin-releasing hormone receptor (TRHR) signaling pathway (AID 1346891; calls by dose curve; also: potency is read from the fitted curve at half-maximal effect; as to activation: series mostly up to about 58 µM)
# In short: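 Overnight-plated (18 h, 37 °C, 5% CO2) TRHR-Hek293 cells; 2 h calcium dye at 37 °C; compound in DMSO; 3-min kinetic fluorescence read.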
# [5] = Human pregnane X receptor (PXR) small molecule agonists, qHTS cell viability counter screen (AID 1346977); also: nearly all actives have a fitted effect of over 50% in size; also: potency is read from the fitted curve at half-maximal effect
# In short: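 After a 5hr pre-incubation, PXR-Luc HepG2 cells received compounds plus positive control in DMSO and were kept 24hr at 37C. Cell viability was quantified by fluorescence from CellTiter-Fluor added for the final hour.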
# [6] = Caspase-3/7 induction in HepG2 cells by small molecules, qHTS assay (AID 1346978); also: nearly all actives have a fitted effect of over 15% in size
# In short: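 Caspase-3/7 induction was measured by Caspase-Glo 3/7 luminescence (30 min, room temperature) after a 17 hr compound exposure of wild-type HepG2 cells seeded at 2,000 per well and pre-incubated 5 hr.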
# [7] = Caspase-3/7 induction in CHO-K1 cells by small molecules, qHTS cell viability counter screen (AID 1346979); also: nearly all actives have a fitted effect of over 35% in size; also: potency is read from the fitted curve at half-maximal effect
# In short: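 Multiplexed with Caspase-Glo 3/7 in CHO-K1 cells, this counter screen added CellTiter-Fluor after 16hr of compound exposure and recorded fluorescence 1hr later.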
# [8] = Caspase-3/7 induction in CHO-K1 cells by small molecules, qHTS assay (AID 1346980); also: nearly all actives have a fitted effect of over 15% in size; also: potency is read from the fitted curve at half-maximal effect
# In short: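 Luminescent Caspase-Glo 3/7 read (30min, room temperature) quantified apoptosis induction. Cells were wild-type CHO-K1, treated with compound for 17hr at 37 C and 5% CO2.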
# [9] = Caspase-3/7 induction in HepG2 cells by small molecules, qHTS cell viability counter screen (AID 1346981); also: nearly all actives have a fitted effect of over 30% in size; also: potency is read from the fitted curve at half-maximal effect; as to activity change, negative = cytotoxicity: series mostly up to about 92 µM
# In short: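 Wild-type HepG2 cells (2,000/well) were allowed to settle for 5 hr at 37 C, 5% CO2, then dosed with compounds in DMSO by pin transfer. After 16 hr at 37 C, CellTiter-Fluor was added and fluorescence read 1 hr later.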
# [10] = target: Nuclear receptor subfamily 1 group I member 2 (Homo sapiens) (UniProt O75469); experiment: Human pregnane X receptor (PXR) small molecule agonists, qHTS assay (AID 1346982); also: nearly all actives have a fitted effect of over 35% in size; also: potency is read from the fitted curve at half-maximal effect
# In short: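 PXR-Luc HepG2 cells (CYP3A4 promoter-driven luciferase) were seeded in medium with 5% charcoal-stripped FBS, left 5 hr at 37 C, then exposed to compounds in DMSO for 24 hr. Luminescence was read after ONE-Glo addition.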
# [11] = target: Acetylcholinesterase (Homo sapiens) (UniProt P22303); experiment: Acetylcholinesterase (AChE) small molecule antagonists: colormetric cell-based qHTS assay (AID 1347395; calls by dose curve; also: nearly all actives have a fitted effect of over 30% in size; also: potency is read from the fitted curve at half-maximal effect)
# In short: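 In this cell-based qHTS, attached SH-SY5Y cells were treated with test chemicals for 30 min, after which acetylthiocholine hydrolysis was followed by DTNB colour development over 90 min at 37 C.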
# [12] = target: Acetylcholinesterase (Homo sapiens) (UniProt P22303); experiment: Acetylcholinesterase (AChE) small molecule antagonists: enzyme-based qHTS assay (AID 1347397; calls by dose curve; also: nearly all actives have a fitted effect of over 55% in size); details: Potency: AChE enzyme activity inhibition
# In short: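 Absorbance-based detection of thiocholine with DTNB served as the read-out. Recombinant human AChE was exposed to compound for 30 min at RT before a 10 min RT incubation with acetylthiocholine.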
# [13] = target: Progesterone receptor (Homo sapiens) (UniProt P06401); experiment: qHTS assay to identify small molecule agonists of the progesterone receptor (PR) signaling pathway (AID 1346784; calls by dose curve; also: nearly all actives have a fitted effect of over 30% in size)
# In short: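 Seed PR-UAS-bla HEK 293T cells (2% charcoal-stripped FBS), incubate 6 hr at 37C; add compounds in DMSO, 16 hr at 37C; add LiveBLAzer B/G substrate, 2 hr RT; read fluorescence intensity.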
# [14] = qHTS assay to identify small molecule antagonists of the progesterone receptor (PR) signaling pathway - cell viability counter screen (AID 1346798); also: nearly all actives have a fitted effect of over 50% in size; also: potency is read from the fitted curve at half-maximal effect; as to activity change, negative = cytotoxicity: series mostly up to about 92 µM
# In short: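 Measures cytotoxicity in parallel with the PR antagonist reporter read: HEK293T PR-UAS-bla cells get compound and R5020 for 16 hr, and remaining viable cells are quantified by CellTiter-Glo luminescence.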
# [15] = qHTS assay to identify small molecule antagonists of the TGF-beta/Smad signaling pathway - cell viability counter screen (AID 1346824); also: nearly all actives have a fitted effect of over 50% in size; also: potency is read from the fitted curve at half-maximal effect
# In short: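 Cytotoxicity counter-screen run in the same wells as the beta-lactamase Smad reporter read: CellTiter-Glo luminescence after 30 min at room temperature. HEK 293T SBE-bla cells had 5 hr compound exposure at 37 C with TGF-beta1 (0.25 ng/mL stock).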
# [16] = qHTS assay to identify small molecule agonists of the TGF-beta/Smad signaling pathway - cell viability counter screen (AID 1346829); also: nearly all actives have a fitted effect of over 45% in size; also: potency is read from the fitted curve at half-maximal effect; as to activity change, negative = cytotoxicity: top concentration of the series differs between compounds
# In short: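 After overnight seating at 37 C and 5% CO2, reporter cells got compounds for 5 hr and FRET substrate for 2 hr; cell viability then came from CellTiter-Glo luminescence.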
# [17] = qHTS assay to identify small molecule agonists of the TGF-beta/Smad signaling pathway (AID 1346859; active = well fitted activation curve with a large enough effect in the signal ratio in the repeat runs, not every such curve was filed as active; the % refers to the signal ratio; also: series mostly up to about 77 µM)
# In short: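 Beta-lactamase reporter activity downstream of Smad binding elements was measured in stably transfected HEK 293T cells; compounds were incubated for 5 hr, substrate for 2 hr at room temperature.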
# [18] = target: Nuclear receptor subfamily 1 group I member 2 (Rattus norvegicus) (UniProt Q9R1A7); experiment: Rat pregnane X receptor (rPXR) activation by small molecules, qHTS assay (AID 1346983); details: rPXR luciferase reporter cells, One-Glo luminescence, 24 h; max activation: hits give high values; also: nearly all actives have a fitted effect of over 20% in size
# In short: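 Luminescent readout (One-Glo luciferase, 30 min room temperature) followed 24 hr compound treatment at 37 C of rPXR cells plated 2,000 per well and preincubated 5hr; qHTS format with compounds delivered in DMSO.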
# [19] = target: Nuclear receptor subfamily 1 group I member 2 (Homo sapiens) (UniProt O75469); experiment: Human pregnane X receptor (PXR) activation by small molecules, qHTS assay (AID 1346985); also: nearly all actives have a fitted effect of over 40% in size
# In short: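 DPX-2 cells (HepG2 co-transfected with a PXR response element and a CYP3A4-promoter luciferase construct) were seeded at 2,000 per well, rested 5 hr at 37C, then exposed to DMSO-dissolved compounds for 24 hr. Activation was read as luciferase luminescence.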
# [20] = target: Progesterone receptor (Homo sapiens) (UniProt P06401); experiment: qHTS assay to identify small molecule antagonists of the progesterone receptor (PR) signaling pathway (AID 1346795; active = well fitted inhibition curve with a large enough effect in the signal ratio in the repeat runs, not every such curve was filed as active; the % refers to the signal ratio; also: potency is read from the fitted curve at half-maximal effect)
# In short: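 Screening used a GripTite HEK293T line with PR-responsive UAS-beta-lactamase. Cells were challenged with compound in the presence of 1 nM R5020 final for 16 hr at 37C; B/G FRET substrate, 2 hr room temperature, fluorescence.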
# Sequence of Nuclear receptor subfamily 1 group I member 2 (Homo sapiens) (O75469 whole entry, looked up): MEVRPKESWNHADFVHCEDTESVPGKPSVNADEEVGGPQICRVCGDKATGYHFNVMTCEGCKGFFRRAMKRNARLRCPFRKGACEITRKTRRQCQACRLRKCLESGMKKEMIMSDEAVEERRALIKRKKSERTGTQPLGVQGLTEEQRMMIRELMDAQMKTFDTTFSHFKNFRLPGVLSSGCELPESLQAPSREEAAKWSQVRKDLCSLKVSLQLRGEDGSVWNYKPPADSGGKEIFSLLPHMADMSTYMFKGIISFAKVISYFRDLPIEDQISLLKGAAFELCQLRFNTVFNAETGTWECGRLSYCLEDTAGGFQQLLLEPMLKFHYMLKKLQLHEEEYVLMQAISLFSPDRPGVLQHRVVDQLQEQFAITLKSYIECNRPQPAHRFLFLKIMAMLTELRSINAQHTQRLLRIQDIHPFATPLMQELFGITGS
# Sequence of Acetylcholinesterase (Homo sapiens) (P22303 whole entry, looked up): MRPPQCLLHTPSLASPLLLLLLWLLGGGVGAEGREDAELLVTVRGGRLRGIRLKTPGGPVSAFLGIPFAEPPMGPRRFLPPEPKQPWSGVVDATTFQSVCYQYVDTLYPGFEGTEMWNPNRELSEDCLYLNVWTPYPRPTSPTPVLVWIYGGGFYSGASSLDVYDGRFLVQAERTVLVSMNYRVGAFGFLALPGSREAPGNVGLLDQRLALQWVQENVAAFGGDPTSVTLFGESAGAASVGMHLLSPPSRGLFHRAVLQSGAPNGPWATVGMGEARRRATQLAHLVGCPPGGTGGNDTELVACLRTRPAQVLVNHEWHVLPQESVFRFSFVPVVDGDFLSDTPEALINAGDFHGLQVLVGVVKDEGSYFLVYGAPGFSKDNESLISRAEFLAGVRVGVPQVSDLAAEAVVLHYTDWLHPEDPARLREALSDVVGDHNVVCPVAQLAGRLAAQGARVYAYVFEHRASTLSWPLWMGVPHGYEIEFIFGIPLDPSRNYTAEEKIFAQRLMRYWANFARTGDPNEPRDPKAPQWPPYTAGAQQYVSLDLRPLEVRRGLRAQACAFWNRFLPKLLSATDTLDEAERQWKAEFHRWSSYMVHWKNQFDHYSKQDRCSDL
# Sequence of Thyrotropin-releasing hormone receptor (Homo sapiens) (P34981 whole entry, looked up): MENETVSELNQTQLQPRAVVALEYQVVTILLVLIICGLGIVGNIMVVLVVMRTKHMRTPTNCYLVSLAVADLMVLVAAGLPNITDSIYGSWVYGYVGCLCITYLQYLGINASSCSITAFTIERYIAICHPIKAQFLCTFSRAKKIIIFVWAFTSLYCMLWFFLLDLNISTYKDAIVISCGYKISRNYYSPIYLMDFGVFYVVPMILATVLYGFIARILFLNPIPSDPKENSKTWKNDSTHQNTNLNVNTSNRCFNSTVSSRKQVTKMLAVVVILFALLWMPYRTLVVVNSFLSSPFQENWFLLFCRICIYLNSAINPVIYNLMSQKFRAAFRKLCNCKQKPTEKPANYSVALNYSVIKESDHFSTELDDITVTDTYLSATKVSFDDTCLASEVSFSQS
# Sequence of Progesterone receptor (Homo sapiens) (P06401 whole entry, looked up): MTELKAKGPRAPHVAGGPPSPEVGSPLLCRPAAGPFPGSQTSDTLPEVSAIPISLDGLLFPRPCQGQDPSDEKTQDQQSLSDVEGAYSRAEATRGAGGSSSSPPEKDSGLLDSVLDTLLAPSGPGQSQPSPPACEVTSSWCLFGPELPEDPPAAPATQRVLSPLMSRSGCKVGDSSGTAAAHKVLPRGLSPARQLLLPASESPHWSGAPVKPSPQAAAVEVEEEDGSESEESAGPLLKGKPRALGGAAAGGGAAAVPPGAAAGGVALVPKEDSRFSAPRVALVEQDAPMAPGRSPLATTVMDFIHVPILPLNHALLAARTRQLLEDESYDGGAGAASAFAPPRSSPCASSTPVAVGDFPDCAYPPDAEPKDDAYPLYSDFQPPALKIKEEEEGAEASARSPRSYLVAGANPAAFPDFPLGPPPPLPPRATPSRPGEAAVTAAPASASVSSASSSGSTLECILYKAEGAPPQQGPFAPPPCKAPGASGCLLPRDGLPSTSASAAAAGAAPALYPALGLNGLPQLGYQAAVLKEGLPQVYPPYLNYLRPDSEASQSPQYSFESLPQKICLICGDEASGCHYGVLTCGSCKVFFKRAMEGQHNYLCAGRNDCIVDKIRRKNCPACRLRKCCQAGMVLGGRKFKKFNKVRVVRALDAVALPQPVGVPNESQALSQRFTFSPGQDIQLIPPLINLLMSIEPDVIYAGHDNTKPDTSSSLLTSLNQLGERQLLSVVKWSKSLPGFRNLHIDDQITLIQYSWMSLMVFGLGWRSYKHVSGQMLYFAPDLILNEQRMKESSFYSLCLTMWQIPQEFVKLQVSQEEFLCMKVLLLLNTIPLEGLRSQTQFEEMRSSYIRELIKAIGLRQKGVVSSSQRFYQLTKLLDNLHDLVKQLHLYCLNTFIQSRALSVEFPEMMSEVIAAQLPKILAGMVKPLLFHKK
# Sequence of Nuclear receptor subfamily 1 group I member 2 (Rattus norvegicus) (Q9R1A7 whole entry, looked up): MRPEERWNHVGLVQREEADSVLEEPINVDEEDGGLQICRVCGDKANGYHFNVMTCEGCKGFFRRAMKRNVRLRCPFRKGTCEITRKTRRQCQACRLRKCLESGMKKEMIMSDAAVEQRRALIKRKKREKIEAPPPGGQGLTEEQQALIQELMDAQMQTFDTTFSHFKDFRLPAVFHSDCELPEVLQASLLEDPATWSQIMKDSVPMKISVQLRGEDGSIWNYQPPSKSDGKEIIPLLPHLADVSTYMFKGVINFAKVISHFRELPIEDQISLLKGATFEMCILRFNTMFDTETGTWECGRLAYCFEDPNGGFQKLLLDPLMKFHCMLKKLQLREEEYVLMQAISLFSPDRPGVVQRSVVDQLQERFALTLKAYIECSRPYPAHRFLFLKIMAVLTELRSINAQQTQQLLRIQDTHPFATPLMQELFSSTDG
structure (smiles),measurement,setting,value
O=C(NCc1cccnc1)Nc1ccc([N+](=O)[O-])cc1,Potency,[1],inactive
same,Potency,[2],43.3 µM (active)
same,Potency,[3],inactive
same,Potency,[4],inactive
same,Potency,[5],inactive
same,Potency,[6],inactive
same,Potency,[7],inactive
same,Potency,[8],inactive
same,Potency,[9],inactive
same,Potency,[10],inactive
same,Potency,[11],inactive
same,Potency,[12],inactive
CCOC(=O)[C@]1(c2ccccc2)Oc2ccccc2[C@@H]1N,Potency,[13],inactive
same,Potency,[14],inactive
same,Potency,[15],inactive
same,Potency,[16],inactive
same,outcome,[17],inactive
same,Potency,[3],inactive
same,Potency,[4],inactive
same,Potency,[6],inactive
same,Potency,[8],inactive
same,Potency,[9],inactive
same,Potency,[11],79.6 µM (active)
BrCCCCBr,Potency,[1],inactive
same,Potency,[2],inactive
same,Potency,[16],inactive
same,outcome,[17],inactive
same,Potency,[3],inactive
same,Potency,[4],inactive
same,Potency,[5],inactive
same,Potency,[6],inactive
same,Potency,[7],inactive
same,Potency,[8],inactive
same,Potency,[9],inactive
same,Potency,[10],inactive
same,Potency,[11],inactive
same,Potency,[12],inactive
O=Cc1ccc(Cl)cc1Cl,Potency,[1],inactive
same,Potency,[2],inactive
same,Potency,[15],inactive
same,Potency,[16],inactive
same,outcome,[17],inactive
same,Potency,[3],inactive
same,Potency,[4],inactive
same,Potency,[5],inactive
same,Potency,[6],inactive
same,Potency,[7],inactive
same,Potency,[8],inactive
same,Potency,[9],inactive
same,Potency,[10],inactive
same,Potency,[11],inactive
same,Potency,[12],inactive
O=C1NCN(c2ccccc2)C12CCN(CCCOc1ccc(F)cc1)CC2,Potency,[13],inactive
same,Potency,[14],inactive
same,Potency,[2],inactive
same,Potency,[15],inactive
same,Potency,[16],inactive
same,outcome,[17],inactive
same,Potency,[3],6.58 µM (active)
same,Potency,[4],6.01 µM (active)
same,Potency,[5],6.68 µM (active)
same,Potency,[6],inactive
same,Potency,[7],26.6 µM (active)
same,Potency,[8],inactive
same,Potency,[9],7.5 µM (active)
same,Potency,[10],5.96 µM (active)
same,max activation,[18],-0.12%
same,Potency,[19],inactive
same,Potency,[11],inactive
same,Potency,[12],inactive
CCOC(=O)COc1cc(-c2nn(C)c(OC(F)F)c2Cl)c(F)cc1Cl,Potency,[1],inactive
same,Potency,[2],inactive
same,Potency,[15],inactive
same,Potency,[16],inactive
same,Potency,[4],inactive
same,Potency,[5],inactive
same,Potency,[6],inactive
same,Potency,[7],inactive
same,Potency,[8],inactive
same,Potency,[9],inactive
same,Potency,[11],inactive
same,Potency,[12],inactive
CCOP(=S)(OCC)Oc1cc(Cl)c(Br)cc1Cl,Potency,[1],inactive
same,Potency,[2],inactive
same,Potency,[16],inactive
same,outcome,[17],inactive
same,Potency,[5],inactive
same,Potency,[6],inactive
same,Potency,[7],inactive
same,Potency,[8],inactive
same,Potency,[9],inactive
same,Potency,[10],61.1 µM (active)
C/C(=C\c1ccccc1)[N+](=O)[O-],Potency,[2],68.6 µM (active)
same,Potency,[15],inactive
same,Potency,[16],inactive
same,Potency,[4],inactive
same,Potency,[5],43.3 µM (active)
same,Potency,[7],10.9 µM (active)
same,Potency,[8],inactive
same,Potency,[9],68.6 µM (active)
same,Potency,[10],24.3 µM (active)
same,Potency,[11],inactive
same,Potency,[12],inactive
NCC(CC(=O)O)c1ccc(Cl)cc1 (stereo not given),"activity change, negative = cytotoxicity",[1],7.95% [at 0.349 µM]
same,"activity change, negative = cytotoxicity",[2],0.204% [at 0.349 µM]
same,"viability change, negative = cytotoxic",[15],2.11% [at 0.29 µM]
same,"activity change, negative = cytotoxicity",[16],-5.36% [at 0.29 µM]
same,activation,[17],-0.421% [at 0.29 µM]
same,"activity, negative = inhibition",[3],7.63% [at 0.194 µM]
same,activation,[4],-0.989% [at 0.218 µM]
same,"activity change, negative = cytotoxicity",[5],-0.756% [at 0.349 µM]
same,caspase activation,[6],1.78% [at 0.349 µM]
same,"activity change, negative = cytotoxicity",[7],5.63% [at 0.349 µM]
same,caspase-3/7 activation,[8],-0.192% [at 0.349 µM]
same,"activity change, negative = cytotoxicity",[9],8.17% [at 0.349 µM]
same,activation,[10],-6.38% [at 0.349 µM]
same,"activity, negative = inhibition",[11],4.84% [at 0.435 µM]
same,"activity change, negative = inhibition",[12],1.42% [at 0.435 µM]
CCOc1ccc(C(C)(C)COCc2cccc(Oc3ccccc3)c2)cc1,Potency,[1],inactive
same,Potency,[15],inactive
same,Potency,[16],inactive
same,outcome,[17],inactive
same,Potency,[3],inactive
same,Potency,[4],inactive
same,Potency,[5],inactive
same,Potency,[6],inactive
same,Potency,[7],inactive
same,Potency,[8],inactive
same,Potency,[9],inactive
same,Potency,[11],inactive
same,Potency,[12],inactive
COP(=O)(OC)O/C(=C/Cl)c1cc(Cl)c(Cl)cc1Cl,Potency,[1],inactive
same,Potency,[2],inactive
same,Potency,[15],inactive
same,Potency,[16],inactive
same,outcome,[17],inactive
same,Potency,[4],inactive
same,Potency,[5],inactive
same,Potency,[6],inactive
same,Potency,[8],inactive
same,Potency,[9],inactive
same,Potency,[10],72.4 µM (active)
same,Potency,[11],42.2 µM (active)
same,Potency,[12],inactive
IC(I)=C(I)I,Potency,[20],17.2 µM (active)
same,Potency,[14],27.3 µM (active)
same,Potency,[2],27.3 µM (active)
same,Potency,[15],43.6 µM (active)
same,Potency,[16],43.6 µM (active)
same,outcome,[17],inactive
same,Potency,[3],1.2 µM (active)
same,Potency,[4],inactive
same,Potency,[5],17.2 µM (active)
same,Potency,[6],inactive
same,Potency,[7],4.86 µM (active)
same,Potency,[8],4.86 µM (active)
same,Potency,[9],68.6 µM (active)
same,Potency,[10],4.86 µM (active)
same,Potency,[11],inactive
same,Potency,[12],inactive
